A selection: hits, their analogues and other compounds. The true share with any hit is near 1.3%.
Mito fusion act: mitochondrial division inhibition or fusion activation. S. cerevisiae fusion-defective mutant growth rescue, CellTiterGlo 48 h. Potency, µM (titrated, usually from 46.1 µM), without a hit: top-dose growth rescue (activation), hits mostly activators. 320,000 compounds, 0.23% hits; further: potency means the concentration at half of the fitted maximal effect; % of control where 0% means no effect; nearly all actives have a fitted effect of over 45% in size
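Growth-rescue viability read-out: after 48 h at the non-permissive 37C in glycerol/ethanol YPEG, yeast mitochondrial fusion mutants are measured by CellTiterGlo luminescence; compounds (23 nl pinned per well) restoring growth score as division inhibitors or fusion activators.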
IL-2 act: activates IL-2 in a cell-based reporter assay | AID 652025 | IL-2 activation reporter assay, cell-based qHTS; stimulated with anti-CD3/CD4/CD28 beads; in transgenic mouse T cells | 360,000 compounds, 0.065% hits | activation, % (series mostly up to about 46 µM); in the data active means activation above about 50%; inconclusive means mostly about 30% to 49%; further: 0% is about no effect
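Screening format: compound pinned onto unstimulated transgenic mouse T cells, 60 min incubation, then anti-CD3/anti-CD4/anti-CD28 bead stimulation for 18 hours at 37 degrees C, followed by EGFP and DsRed detection.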
TCR act: T cell receptor activation; AID 504894; 330,000 tested, under 10 active; primary human leukocytes, anti-CD3, IL-2 HTRF, 48 h; Potency, µM (titrated, usually from 9.22 µM), without a hit: top-dose activation of IL-2 secretion, usual class: activators; further: % of control where 0% means no effect
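Human primary leukocytes + a-CD3 beads + cpd, 48 hr; IL-2 in supernatant by HTRF (ex 320nm / em 665nm). No co-stimulatory signal supplied.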
BRCA1 expr act: activators of BRCA1 expression; AID 624202; MCF7-BRCA1-FFLuc reporter, luminescence, 48 h; response scale: scaled: vehicle 0%, 10 µM genistein 100%; Potency, µM (doses to about 46.1 µM), for inactives: top-dose activation, hits mostly activators; 380,000 compounds, 1.1% hits; further: potency means the concentration at half of the fitted maximal effect; nearly all actives have a fitted effect of over 80% in size
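Cells: MCF7-BRCA1-FFLuc, 2000/well. Exposure: 48 h, 37 °C, 5% CO2. Read: luminescence, 15 min post-substrate. Controls: genistein 10 microM (maximal activation), DMSO (neutral).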
PTHR1 agonist: PTHR1 (human) receptor agonism | HEK293 GP2 PTHR1 cells, GloSensor cAMP luminescence, 1 h | Q03431 | Potency, µM (top dose mostly 115 µM), inactives show top-dose activation, usual class: activators | 410,000 compounds, 0.075% hits; further: potency means the concentration at half of the fitted maximal effect; nearly all actives have a fitted effect of over 55% in size
Target sequence (Q03431 whole entry, looked up): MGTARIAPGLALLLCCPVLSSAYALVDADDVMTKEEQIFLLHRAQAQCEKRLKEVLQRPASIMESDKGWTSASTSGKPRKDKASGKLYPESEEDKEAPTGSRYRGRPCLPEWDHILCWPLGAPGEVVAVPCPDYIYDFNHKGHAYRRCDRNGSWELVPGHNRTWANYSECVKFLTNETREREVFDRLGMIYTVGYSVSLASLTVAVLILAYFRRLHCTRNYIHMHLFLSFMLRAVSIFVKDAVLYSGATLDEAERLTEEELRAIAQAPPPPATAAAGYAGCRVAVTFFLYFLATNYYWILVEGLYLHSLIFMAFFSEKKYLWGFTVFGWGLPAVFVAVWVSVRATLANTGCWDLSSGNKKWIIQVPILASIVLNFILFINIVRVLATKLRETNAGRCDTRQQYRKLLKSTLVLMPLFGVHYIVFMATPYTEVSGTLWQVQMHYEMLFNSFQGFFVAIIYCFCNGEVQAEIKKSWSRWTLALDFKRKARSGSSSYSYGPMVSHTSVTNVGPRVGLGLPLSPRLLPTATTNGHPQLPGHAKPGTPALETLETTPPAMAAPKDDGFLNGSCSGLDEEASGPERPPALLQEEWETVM
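HEK-293-derived GP2 cells expressing PTHR1 and a GloSensor cAMP reporter, 3,000/well, plated overnight, given luciferin plus IBMX (each 0.5 mM as added) for 1 h at 37 °C, then compound for 1 h at 37 °C. Luminescence was read after 15 min at room temperature.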
Chronic BCR inh: blocks chronic active B-cell receptor signaling. ABC-DLBCL IkBa-CBG/CBR reporter, luminescence ratio, 4 h. Potency, µM (top dose mostly 46.1 µM), for the others: top-dose activity change, negative = inhibition, hits mostly inhibitors. 340,000 compounds, 0.05% hits; active means well fitted inhibition curve with a large enough effect in the signal ratio, with a control signal flat, not every such curve was filed as active; inconclusive means small, poorly fitted or top-dose-only effect, or effect the other way, or a change in a side signal; the % refers to the signal ratio;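 further: potency means the concentration at half of the fitted maximal effect; plate controls were basal doxycycline-induced cells for no effect and cells given 10 µM MG132 for full effect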
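Cell line TMD8 (human ABC DLBCL), stably expressing tet-inducible CBG68-IkBa fusion and CBR; IMDM/0.5% FBS; cpd up to 46 uM; dox induction, 4 h, 37C/5% CO2; dual luminescence; green/red ratio; MG132 control.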
* hit, by the source's call; i = inactive; ? = inconclusive; . = no result shown; ! = a repeat was not active; [ ] = another dose, or the depositor's remark. Unless noted, the call rests on the fitted dose curve; in most records, active means well fitted curve in the direction sought with a large enough effect; inconclusive means small, poorly fitted or top-dose-only effect, or another doubt; inactive means no such curve, though single readings can be large; an effect the other way counts as inactive or inconclusive.

SMILES	Mito fusion act	IL-2 act	TCR act	BRCA1 expr act	PTHR1 agonist	Chronic BCR inh
CCOc1ccc(/C=C/c2ccc3ccccc3[n+]2C)cc1OCC	.	.	.	-52%	.	.
O=C(CSc1nnc(-c2ccccc2)o1)N1CCCC1	8%	7	4%	83%	i	9%
C/C(NC(=O)c1ccccc1F)=C1\C(=O)C[C@@H]2[C@H]1C2(C)C	12%	-4	8%	11µM*	-25%	10%
O=C1OC(c2ccc(Br)cc2)=N/C1=C\N1CCCCC1	-5%	-2	.	?	-3%[57.5 µM]	2%
COc1ccc(-c2csc(C(O)c3ccccc3)n2)cn1 (stereo not drawn)	.	1	.	11µM*	-13%	.
CCc1ccc2oc(-c3ccc(C)c(NC(=O)COc4ccc(Cl)cc4)c3)nc2c1	.	.	.	0%	.	.
COc1ccc(/C=C2\SC(=S)N(CCCCCC(=O)Nc3cc(C)on3)C2=O)cc1OC	-4%	80*	0%	-19%	-13%	?
COc1cccc(-c2noc(-c3ccoc3C)n2)c1	0%	1	7%	2%	-35%	?
O=C(NNC(=S)Nc1ccccc1Cl)c1ccccc1	-2%	-2	-4%	13µM*	-18%	?
CC(=O)Nc1ccc(NC(=O)C(Cc2ccccc2)NC(=O)C2CCC(C)CC2)cc1 (stereo not drawn)	0%	1	9%[46.1 µM]	-27%	i	0%
Cc1ccc(Nc2nc(C)cs2)cc1	-11%	-3	-1%	2.5µM*	-15%	?
Cc1ccc(C2=CC(=O)C[C@H](c3ccc4c(c3)OCO4)C2)cc1	4µM*	0	8%	0%	-15%	5%
c1ccc2c(c1)CCN(c1ncnc3nc[nH]c13)C2	3%	-4	9%[46.1 µM]	3.5µM*!	-13%	-15%
COc1ccc(NC(=O)C2Cc3cccc(OC)c3O/C2=N\O)cc1 (stereo not drawn)	-3%	0	15%	-27%	i	?
COc1ccc(-c2nnc(SCc3ccccn3)n2C)cc1	-1%	0	-4%[46.1 µM]	13µM*	i	-1%
O=C(O)c1ccc(CSc2nnc(-c3ccco3)o2)cc1	1%	2	3%	-4%	-17%	18µM*
O=C(c1cc(COc2ccccc2)on1)N1CCCC(OCc2cccnc2)C1 (stereo not drawn)	-1%	-3	0%	47%	i	1%
CCc1ccc(S(=O)(=O)c2cn(Cc3ccccc3)c3cc(N4CCCC4)c(F)cc3c2=O)cc1	.	.	.	.	-5%	.
O=C(C(Cl)Cl)N1c2ccccc2OCC1c1ccccc1 (stereo not drawn)	?	-5	3%	-41%	-13%[57.5 µM]	-1%
COc1cc(NC(=O)c2ccc3snnc3c2)cc(OC)c1	4%	0	7%	11µM*	i	?
Oc1[nH]c2ccccc2c1N=Nc1cccc(Cl)c1	-27%	1	-1%	37%	-8%	?
O=C(NC1CCCCC1)c1cc2cc(Br)ccc2o1	-2%	5	-2%	89%	-29%	?
COCCCC1CCN(C(=O)c2cc(COc3cc(C)ccc3C)on2)CC1	20%	-3	-11%	3.2µM*	-26%	1%
O=C(NCCc1ccc(Cl)cc1)c1n[nH]c2ccccc12	17%	-1	-6%	79%	i	?
CCn1cc(S(=O)(=O)NC2CCCCC2)cn1	0%	-2	4%	24%	i	3%
C(=C\c1ccnc2ccccc12)/c1ccc(N(Cc2ccccc2)Cc2ccccc2)cc1	.	.	.	2%	.	.
Cc1ccc(NC(=O)COc2ccccc2C(=O)Nc2ccccc2)cc1	.	.	.	0%	.	.
COC(=O)C(Cc1ccc(OC(=O)c2ccccc2Cl)cc1)N1Cc2ccccc2C1=O (stereo not drawn)	3%	-2	-2%	6.3µM*	-25%	-10%
CCC(C(=O)OCC(=O)N(CCOC)c1c(N)n(Cc2ccccc2)c(=O)[nH]c1=O)c1ccccc1 (stereo not drawn)	-2%	-1	8%	-13%	-14%	4%

Screening results deposited in PubChem BioAssay by National Center for Advancing Translational Sciences (NCATS).
